Measured values from PubChem BioAssay (EPA / NIEHS).
“And” between values parts separate entries of the source, which are not always exact repeats. Equal values may be shown once. Records with an inconclusive call do not appear. The source made the active and inactive calls. Rule for the calls, unless noted: active = hit-call score of the fitted dose curve at least 0.9, where 1 is the maximum; inactive = score below 0.9.

What was measured:
[1] = TAMU_PeakParms_SingleDonor1434_Chronotropy: Texas A&M University (TAMU) 1.5-hr Human Induced Pluripotent Stem Cell (iPSC)-derived Cardiomyocytes Calcium (Ca+2) Flux Assay for Cardiotoxicity: Chronotropy (changes in peak frequency) (AID 2284217); details: actives raise or lower the signal
Procedure, shortened: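 iPSC-derived cardiomyocytes (single donor 1434) dosed at 0.2, 1, 10 and 100 uM in 0.5% DMSO for 1.5 h at 37C; Ca2+ dye fluorescence gave average beat frequency. Zero-beat points removed; bidirectional fit versus DMSO, POD as EC05.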

[2] = CCTE_Mundy_HCI_Cortical_Synap_Neur_Matur_SynapseCount: CCTE's Synaptogenesis and Neurite Maturation Assay in rat cortical cells for Synapse Count, Mundy Lab (AID 2284218)
Procedure, shortened: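 High-content imaging of synaptophysin puncta per MAP2-positive neuron (Hoechst nuclei) in rat cortical cells exposed DIV 7–12 after glial arrest with AraC at DIV 5; decrease relative to DMSO scored.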

[3] = CCTE_Mundy_HCI_hN2_NOG_NeuriteCount: CCTE's Neurite Outgrowth Assay in human hN2 cells for Neurite Count, Mundy Lab (AID 2284219; active = hit-call score of the fitted dose curve at least 0.9, where 1 is the maximum)
Procedure, shortened: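 In this morphology assay, hNP1-derived neurons received test chemical 2 h post-plating and were fixed two days later in warm paraformaldehyde/sucrose containing Hoechst 33342. Neurites, labelled by rabbit anti-βIII-tubulin (1:800) and Alexa Fluor-488 (1:500), were counted automatically.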

[4] = CCTE_Mundy_HCI_hN2_NOG_NeuriteLength: CCTE's Neurite Outgrowth Assay in human hN2 cells for Neurite Length, Mundy Lab (AID 2284220; active = hit-call score of the fitted dose curve at least 0.9, where 1 is the maximum)
Procedure, shortened: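 Read-out is neurite length from high-content imaging of βIII-tubulin/Alexa Fluor-488-labelled neurons, referenced to DMSO controls.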

[5] = CCTE_Mundy_HCI_Cortical_Synap_Neur_Matur_CellBodySpotCount: CCTE's Synaptogenesis and Neurite Maturation Assay in rat cortical cells for Cell Body Spot Count, Mundy Lab (AID 2284223)
Procedure, shortened: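 Rat primary cortical cultures received AraC at DIV 5 to arrest glia, were dosed with chemical at DIV 7 with media change, and were fixed at DIV 12 (288.33 h). Synaptophysin puncta on MAP2-positive cell bodies per neuron were counted by high-content imaging versus DMSO.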

[6] = CCTE_Mundy_HCI_hNP1_Pro_ResponderAvgInten: CCTE's Proliferation Assay in human neuroprogenitor cells, Mundy Lab (AID 2284224; active = hit-call score of the fitted dose curve at least 0.9, where 1 is the maximum;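 note: human neural progenitor cells hNP1 derived from WA09 embryonic stem cells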)
Procedure, shortened: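 Proliferation read as average intensity of BrdU-positive cells, imaged at 26.25 h post-dosing: chemical exposure started after 40–44 h culture, BrdU during final 4 h, paraformaldehyde fixation. Positive-direction fit relative to DMSO.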

[7] = TAMU_PeakParms_SingleDonor1434_QT: Texas A&M University (TAMU) 1.5-hr Human Induced Pluripotent Stem Cell (iPSC)-derived Cardiomyocytes Calcium (Ca+2) Flux Assay for Cardiotoxicity: QT (decay-rise ratio) (AID 2284235; active = hit-call score of the fitted dose curve at least 0.9, where 1 is the maximum)
Procedure, shortened: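 Decay/rise ratio of calcium-flux fluorescence scored after 90 min exposure (37C) of donor 1434 iPSC cardiomyocytes to 0.2–100 uM (0.5% DMSO). Beat-cessation and severe-notch points removed; POD is EC05, a 5% rise over DMSO.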

[8] = CCTE_Mundy_HCI_Cortical_NOG_NeuronCount: CCTE's Neurite Outgrowth Assay in rat cortical cells for Neuron Count, Mundy Lab (AID 2284236; active = hit-call score of the fitted dose curve at least 0.9, where 1 is the maximum;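 note: neurons counted by imaging betaIII-tubulin and Hoechst stained cortical cells; cells exposed to compound for about 48 hours before fixation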)
Procedure, shortened: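 Read-out: neuron number by high-content imaging of betaIII-tubulin (Alexa Fluor-488) and Hoechst-labelled rat primary cortical cells.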

[9] = BSK_BT_PBMCCytotoxicity: PBMC Cytotoxicity Assessment in the BioMAP Diversity Plus: BT Assay (AID 2284225); details: primary human B cells with PBMC;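 note: PBMC viability measured by Alamar Blue dye reduction fluorescence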
Procedure, shortened: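 Viability by Alamar Blue reduction (6 h, ex/em 546/580 nm) after 90 h culture of SEB/TSST-1-activated PBMC (20 ng/mL each) given compound 1 h before activation. DMSO served as baseline for curve fitting.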

[10] = read-out: Secreted IgG (sIgG), gene 3500; test: BSK_BT_sIgG: BioMAP Diversity Plus: BT Assay for Secreted IgG (sIgG) Biomarker Activity (AID 2284226); details: primary human B cells with PBMC
Procedure, shortened: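 ELISA quantitation of secreted IgG from human B cells co-cultured with PBMC, sampled 24 h post-dosing. Values fitted relative to DMSO vehicle as baseline, positive fitting direction.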

[11] = BSK_BT_Bcell_Proliferation: Viability Assessment in the BioMAP Diversity Plus: BT Assay for B cell Proliferation (AID 2284227); details: primary human B cells with PBMC
Procedure, shortened: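 Human B cells co-cultured with PBMC were dosed with test chemicals and relative cell number was quantified by SRB staining at 72 h. Cells were fixed in 10% TCA, stained with 0.1% SRB and read at 560 nm. Activity was fitted in the positive direction against DMSO.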

[12] = read-out: Interleukin 6 (IL6), IL6 (gene 3569); test: BSK_BT_xIL6: BioMAP Diversity Plus: BT Assay for Interleukin 6 (IL6) Biomarker Activity (AID 2284228); details: primary human B cells with PBMC
Procedure, shortened: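 Human B cell plus PBMC co-culture exposed to test chemical for 24 h; secreted IL-6 quantified by Luminex xMAP bead assay. Activity fitted in the positive direction against DMSO as negative control and baseline.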

[13] = read-out: Interleukin 17A (IL17A), IL17A (gene 3605); test: BSK_BT_xIL17A: BioMAP Diversity Plus: BT Assay for Interleukin 17A (IL17A) Biomarker Activity (AID 2284229); details: primary human B cells with PBMC
Procedure, shortened: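 B cells co-cultured with PBMC were exposed to test chemicals, and secreted IL-17A was quantified 24 h after dosing by Luminex xMAP bead immunoassay. Activity was fitted in the gain direction against DMSO as baseline.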

[14] = read-out: Tumor necrosis factor (Homo sapiens) (UniProt P01375); test: BSK_BT_xTNFa: BioMAP Diversity Plus: BT Assay for Tumor necrosis factor alpha (TNF-alpha) Biomarker Activity (AID 2284230); details: primary human B cells with PBMC
Procedure, shortened: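 B cells with PBMC in co-culture, dosed and sampled at 24 h; secreted TNF-alpha measured by Luminex xMAP bead assay. Activity fitted in the gain direction against DMSO as negative control and baseline.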

[15] = read-out: Vascular cell adhesion molecule 1 (VCAM1), VCAM1 (gene 7412); test: BSK_MyoF_VCAM1: BioMAP Diversity Plus: MyoF Assay for Vascular cell adhesion molecule 1 (VCAM1) Biomarker Activity (AID 2284231); details: primary human lung fibroblasts
Procedure, shortened: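 Primary human lung fibroblasts were dosed with test chemical for 24 h, then cell-surface VCAM-1 was measured by ELISA. Activity was fitted in the positive direction against DMSO as negative control and baseline.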

[16] = CCTE_Mundy_HCI_Cortical_Synap_Neur_Matur_NeuriteCount: CCTE's Synaptogenesis and Neurite Maturation Assay in rat cortical cells for Neurite Count, Mundy Lab (AID 2284222)
Procedure, shortened: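 Rat primary cortical cells; AraC added at DIV 5, chemicals dosed with media change at DIV 7 through DIV 12. MAP2/synaptophysin/Hoechst immunostaining, high-content imaging of neurite number; fitted relative to DMSO.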

[17] = UKN2_HCS_IMR90_cell_viability: Viability Assessment in the University of Konstanz (UKN) Leist Lab Neural Crest Cell Migration Assay in human induced IMR90 Pluripotent Stem Cells (UKN2) (AID 2284233);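 note: cells exposed to compound for 24 h after a 24 h migration phase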
Procedure, shortened: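 Viability read as calcein-AM fluorescence by high-content imaging, Hoechst co-stain, 30 min. Human iPSC (IMR90) neural crest cells had migrated 24 h into stopper-defined gaps before 24 h chemical exposure. Fitted bidirectionally relative to DMSO.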

Measured: AC50

Sequence of Tumor necrosis factor (Homo sapiens) (P01375 whole entry, looked up): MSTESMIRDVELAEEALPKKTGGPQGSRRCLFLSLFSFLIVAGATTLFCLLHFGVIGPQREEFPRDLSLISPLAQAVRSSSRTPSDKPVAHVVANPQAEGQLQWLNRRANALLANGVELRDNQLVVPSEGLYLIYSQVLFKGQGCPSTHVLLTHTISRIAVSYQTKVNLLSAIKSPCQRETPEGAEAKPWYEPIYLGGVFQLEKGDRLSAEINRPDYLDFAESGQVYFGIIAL

CC(=O)Nc1ccc(O)cc1
inactive: [1] | [2] | [3] | [4] | [5] | [6] | [7] | [8]

O=C(NO)c1ccccc1
active: [12] 4.24 µM | [13] 8.55 µM | [14] 19.2 µM
inactive: [9] | [10] | [11] | [15]

CC(C)c1c(C(=O)Nc2ccccc2)c(-c2ccccc2)c(-c2ccc(F)cc2)n1CC[C@@H](O)C[C@@H](O)CC(=O)O
inactive: [6] | [17]
active: [2] 3.58 µM | [16] 3.35 µM | [5] 4.68 µM | [8] 7.8 µM

O=C(NCc1ncc(C(F)(F)F)cc1Cl)c1c(Cl)cccc1Cl
active: [10] 9.52 µM | [11] 20 µM | [12] 20 µM | [13] 15.5 µM | [14] 20 µM
inactive: [9] | [15]

Cc1ccc(N=Nc2c(O)ccc3ccccc23)c(C)c1
inactive: [9] | [11] | [12] | [13] | [14] | [15]
active: [10] 10 µM

CC1=NN(c2ccccc2)C(=O)C1
inactive: [9] | [10] | [11] | [13] | [14] | [15]
active: [12] 3.91 µM

Cc1cccc2c1ccc1ccccc12
inactive: [9] | [11] | [13] | [14] | [15]
active: [10] 26.6 µM | [12] 0.157 µM

C=CC(C)(CCC=C(C)C)OC(C)=O (centres undefined)
inactive: [9] | [10] | [11] | [12] | [13] | [14] | [15]

CCOC(=O)CN[C@@H](C(=O)N1CC[C@H]1C(=O)NCc1ccc(/C(N)=N/O)cc1)C1CCCCC1
inactive: [9] | [10] | [11] | [12] | [13] | [14] | [15]

C=COC(=O)C(C)(C)CCCCCC
active: [15] 31 µM
inactive: [9] | [10] | [11] | [12] | [13] | [14]

CC(C)(C)c1ccc(O)c(O)c1
active: [9] 25.2 µM | [10] 31.4 µM | [11] 29.1 µM | [12] 25.3 µM | [13] 16.5 µM | [14] 31.5 µM | [15] 31.5 µM

O=C1OC2(c3ccccc31)c1cc(I)c(O)c(I)c1Oc1c2cc(I)c(O)c1I
active: [15] 9.09 µM
inactive: [9] | [10] | [11] | [12] | [13] | [14]

COCN(COC)c1nc(N(COC)COC)nc(N(COC)COC)n1
inactive: [9] | [10] | [11] | [12] | [13] | [14] | [15]

CN(C)c1ccc(C(=C2C=CC(=[N+](C)C)C=C2)c2ccccc2)cc1
active: [9] 0.993 µM | [10] 0.227 µM | [11] 0.248 µM | [12] 1.13 µM | [13] 0.28 µM | [14] 0.805 µM | [15] 0.0764 µM

COc1cccc(O)c1
inactive: [9] | [10] | [11] | [12] | [13] | [14] | [15]

C[C@]12CC[C@@H]3c4ccc(O)cc4CC[C@H]3[C@@H]1C[C@@H](O)[C@@H]2O
inactive: [9] | [10] | [11] | [12] | [13] | [14] | [15]

Clc1ccc(Nc2nnc(Cc3ccncc3)c3ccccc23)cc1
active: [10] 6.52 µM | [12] 8.4 µM
inactive: [9] | [11] | [13] | [14] | [15]

OCCN1CN(CCO)CN(CCO)C1
active: [9] 30.2 µM | [10] 29.2 µM | [11] 38.2 µM | [12] 33.6 µM | [14] 34.1 µM
inactive: [13] | [15]

O=C(O)C(F)(F)OC(F)(F)C(F)(F)OC(F)(F)C(F)(F)OC(F)(F)C(F)(F)C(F)(F)C(F)(F)F
active: [10] 42.5 µM and 34.9 µM | [12] 43.1 µM and 52.8 µM | [13] 41.8 µM and 51.3 µM | [14] 48.6 µM and 53.5 µM | [15] 12.5 µM and 12.3 µM
inactive: [9] | [11]

O=S(=O)(O)C(F)(F)C(F)(F)C(F)(F)C(F)(F)C(F)(F)C(F)(F)C(F)(F)C(F)(F)C(F)(F)C(F)(F)F
inactive: [9] | [10] | [11] | [12] | [13] | [14] | [15]

Oc1cc2ccccc2cc1O
inactive: [9] | [10] | [11] | [12] | [13] | [14] | [15]

COc1cc(OC)nc(NC(=O)NS(=O)(=O)Nc2ccccc2C(=O)N(C)C)n1
inactive: [9] | [10] | [11] | [12] | [13] | [14] | [15]
